# The panel holds about 83,000 compounds, 20% with a hit somewhere; the sample as a whole holds those more often.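 Negative percent growth values reflect cell death: -40 means 40% of the cells present at the start died, and -100 means all died.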 A number with no mark means an inactive call. Active and inactive are the calls of the source. How the source made its calls: active means growth percent below 10; inactive means the rest.
# Experiments:
# Assay in all cases: NCI-60 one-dose screen, 48 h (100 = growth as untreated, 0 = no growth, -100 = all killed)
# [1] = system: SK-MEL-2 melanoma; settings: 10 µM unless noted
# [2] = system: EKVX NSCLC; settings: 10 µM unless noted
# [3] = system: SN12C renal; settings: 10 µM unless noted
# [4] = system: UO-31 renal; settings: 10 µM unless noted
# [5] = system: ACHN renal; settings: 10 µM unless noted
# [6] = system: A498 renal; settings: 10 µM unless noted
# [7] = system: CCRF-CEM leukemia; settings: 10 µM unless noted
# [8] = system: MOLT-4 leukemia; settings: 10 µM unless noted
# [9] = system: SR leukemia; settings: 10 µM unless noted
# [10] = system: RPMI-8226 leukemia; settings: 10 µM unless noted
# [11] = system: OVCAR-8 ovarian; settings: 10 µM unless noted
# [12] = system: OVCAR-5 ovarian; settings: 10 µM unless noted
# [13] = system: OVCAR-4 ovarian; settings: 10 µM unless noted
# [14] = system: SK-OV-3 ovarian; settings: 10 µM unless noted
# [15] = system: IGROV1 ovarian; settings: 10 µM unless noted
# [16] = system: OVCAR-3 ovarian; settings: 10 µM unless noted
# [17] = system: HS 578T breast; settings: 10 µM unless noted
# [18] = system: NCI/ADR-RES ovarian; settings: 10 µM unless noted
# [19] = system: TK-10 renal; settings: 10 µM unless noted
# [20] = system: CAKI-1 renal; settings: 10 µM
Compound,growth [1],growth [2],growth [3],growth [4],growth [5],growth [6],growth [7],growth [8],growth [9],growth [10],growth [11],growth [12],growth [13],growth [14],growth [15],growth [16],growth [17],growth [18],growth [19],growth [20]
CC(C)=CCc1c2c(c(O)c3c1O[C@]14C(=C[C@@H]5C[C@H]1C(C)(C)O[C@@]4(C/C=C(/C)C(=O)O)C5=O)C3=O)CC(O)C(C)(C)O2 (stereo not given in full),-71.3% (active),-32.5% (active),12.9%,-57.1% (active),-11% (active),-75.6% (active),5.72% (active),-7.09% (active),-5.31% (active),-18.5% (active),-25.1% (active),-10.7% (active),18.7%,30.4%,5.2% (active),-96.4% (active),15.7%,18%,,
C=C(C)C(=O)O[C@H]1C[C@@]2(C)OC(=CC2=O)/C(CO)=C\[C@H]2OC(=O)C(=C)[C@H]12,-23.7% (active),-5.67% (active),,-90.1% (active),-42.1% (active),-3.55% (active),-44% (active),-28% (active),-38.5% (active),-25.6% (active),8.5% (active),-56.5% (active),17.4%,81.6%,-36% (active),-93.6% (active),17.2%,11.6%,-88.1% (active),-75.1% (active)
COc1cc(O)c2c(c1)[C@H]1O[C@@H]1C[C@H](O)[C@H](O)C(=O)/C=C\C[C@H](C)OC2=O,20.1%,51.8%,53.5%,20.4%,45.4%,58.9%,22.2%,33.6%,22.3%,24.5%,59.3%,61.5%,27%,80.2%,39%,32.1%,76.6%,78.7%,48.6%,
O=c1c2c(O)cccc2oc2c3c(cc(O)c12)O[C@H]1OC=C[C@@H]31,95.5%,42.8%,92.6%,79.3%,74.9%,89.1%,92.7%,88.5%,42.6%,93.7%,87.8%,110%,,78.9%,77.4%,106%,94.9%,87.9%,89.5%,
CC1COc2c(N3CCN(C)CC3)c(F)cc3c(=O)c(C(=O)N/N=C/c4cc[nH]c4)cn1c23 (stereo not given),83.5%,33.3%,49.3%,54%,43.8%,40.6%,-35.9% (active),9.4% (active),,45.3%,19.4%,77.8%,44.6%,61.6%,26.6%,,67.5%,94.2%,87.8%,
CC1OC(O[C@@H]2[C@H](O)C(CO)OC(O[C@H]3COC(O[C@H]4CC[C@]5(C)[C@H]6CC[C@]78OC[C@@]9(CC[C@](C)(C=O)C[C@H]97)C(=O)C[C@@]8(C)[C@]6(C)CC[C@H]5C4(C)C)[C@@H](O)[C@@H]3O)[C@H]2OC2OC[C@@H](O)[C@@H](O)[C@@H]2O)[C@@H](O)[C@@H](O)[C@H]1O (stereo not given in full),99.4%,89.2%,,75.2%,97.1%,132%,80.5%,63.6%,8.86% (active),101%,91.9%,110%,91.6%,86.8%,94.8%,105%,103%,95.2%,102%,84.8%
C=C(C)C(=O)O[C@H]1C[C@@]2(C)OC(=CC2=O)[C@H](C)[C@H](O)[C@H]2OC(=O)C(=C)[C@@H]21,43.1%,73.6%,73.9%,53.9%,31.9%,131%,7.85% (active),76.6%,38.1%,27.1%,71.9%,98.6%,82.3%,89.7%,69.7%,20.1%,95.4%,84.1%,,
NC(=O)C(=Cc1ccc(Cl)cc1)C(N)=O,87.3%,59.8%,45.3%,57.6%,59.4%,,57%,74.6%,53.3%,41.9%,65.6%,78.2%,62.3%,,59.1%,52%,89.7%,57.1%,67.9%,
CCCCCCCCCC[C@@H](C)[C@@H]1CC(=O)N[C@H]([C@@H](C)O)C(=O)N[C@@H](C)C(=O)N[C@H](C)C(=O)N[C@@H](CCC(N)=O)C(=O)N[C@H](Cc2ccc(O)cc2)C(=O)N[C@@H](C(C)CC)C(=O)O1 (stereo not given in full),65.5%,66.6%,66.5%,79.6%,98.3%,64.3%,63.2%,41.1%,75%,35.1%,51.8%,92.2%,30.9%,66.5%,76.2%,48.4%,89%,93.6%,47.9%,
CC(=O)NC(C)(C)C(=O)N1CCC[C@H]1C(=O)NC(C)(C)C(=O)N[C@@H](C)C(=O)NC(C)(C)C(=O)NC(C)(C)C(=O)N[C@@H](CCC(N)=O)C(=O)NC(C)(C)C(=O)N[C@H](C(=O)NC(C)(C)C(=O)NCC(=O)N[C@@H](CC(C)C)C(=O)NC(C)(C)C(=O)N1CCC[C@H]1C(=O)N[C@H](C(=O)NC(C)(C)C(=O)NC(C)(C)C(=O)N[C@@H](CCC(N)=O)C(=O)N[C@@H](CCC(N)=O)C(=O)N[C@H](CO)Cc1ccccc1)C(C)C)C(C)C,0.326% [4.25 µM] (active),65% [4.25 µM],13.4% [4.25 µM],97.7% [4.25 µM],96.3% [4.25 µM],25% [4.25 µM],,35.6% [4.25 µM],30.2% [4.25 µM],-17.4% [4.25 µM] (active),46.3% [4.25 µM],45.2% [4.25 µM],24.5% [4.25 µM],17.1% [4.25 µM],46.4% [4.25 µM],26.3% [4.25 µM],46% [4.25 µM],101% [4.25 µM],59.2% [4.25 µM],
COc1cc([C@H]2OC[C@H]3[C@@H]2CO[C@@H]3c2ccc(O)c(OC)c2)ccc1O,95.3%,80.3%,74.6%,83.1%,93.5%,112%,94.2%,109%,67.3%,72.1%,84.2%,86.6%,96.6%,69%,69.9%,96.8%,107%,85.7%,,

# Source: PubChem BioAssay (NCI)
